High-throughput results deposited in PubChem BioAssay by several laboratories.
Sampled rows, rich in hits. Any-hit rate of the full collection: about 4.3%.
TRPM1 prom inh: MITF TRPM1 promoter inhibition in SK-MEL-5 cells; inhibition, % at 12.5 µM; SK-MEL-5 TRPM1 promoter luciferase, 24 h; actives 0.83% (n = 330,000);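 active = mean inhibition across replicates of 60% or more, whatever share of single replicates reaches that level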
CF NFkB inh: blocks PAF-induced NF-kB reporter in cystic fibrosis cells | KKLEB NF-kB-GFP reporter, GFP fluorescence overnight | inhibition, % at 5 µM | actives 0.86% (n = 360,000) | AID 588850;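 active = at least 50% inhibition at 5 µM, scaled per plate between neutral and stimulator controls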;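 note: PAF is a Pseudomonas aeruginosa culture filtrate used as stimulus; plate controls were PAF-stimulated DMSO wells for no effect and unstimulated DMSO wells for full effect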
KKLEB tox: CF airway cell cytotoxicity counter-screen; actives 0.36% (n = 360,000); KKLEB CF airway cells viability, ATPlite luminescence, overnight; stronger effect = lower value; cells stimulated with P. aeruginosa culture filtrate; activity change (cytotoxicity), % at 5 µM;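 active = corrected activity change at or below -50% at 5 µM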
HIF-2a inh: inhibitors of HIF-2a. 786-0 RCC cells HIF-2a reporter, luciferase luminescence, overnight. inhibition, % at 18.8 µM. actives 0.72% (n = 360,000);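 active = inhibition of the luminescence signal of 40% or more relative to plate controls, in a single-dose primary screen at 18.75 µM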
Peg3 prom inh: inhibitors of Peg3 promoter | actives 1.7% (n = 360,000) | HeLa PEG-Prom luciferase reporter, luminescence, overnight | AID 588405 | inhibition, % at 20 µM;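 active = inhibition of at least 50% at 20 µM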
CHOP inh: inhibitors of CHOP induction in ER stress response. AID 2732. actives 3.8% (n = 220,000). inhibition, % at 10 µM. CHO-K1 CHOP-promoter luciferase, tunicamycin-induced, 15-18 h;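 active = compounds that reduced the stress-induced luciferase reporter signal by more than about 70% of percent inhibition, limit read from the data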;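 note: 0% = tunicamycin plus vehicle and 100% = wells without tunicamycin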
An asterisk follows results filed as active.

CCCC(=O)NC(c1ccc2c(c1)OCO2)c1cc(Cl)c2cccnc2c1O (configuration not stated) was read as TRPM1 prom inh 31, CF NFkB inh -11, KKLEB tox -8, HIF-2a inh 3, Peg3 prom inh 55* and CHOP inh 67.
For O=C(N=Nc1c(O)n(Cc2ccccc2)c2ccccc12)c1ccc(O)cc1 the results were TRPM1 prom inh -148, CF NFkB inh 15, KKLEB tox -4, HIF-2a inh -275, Peg3 prom inh -273 and CHOP inh 36.
Cc1ccc2nc(-c3cccnc3)cc(C(=O)N3CCN(c4ccc([N+](=O)[O-])cc4)CC3)c2c1 was read as TRPM1 prom inh 8, CF NFkB inh 3, KKLEB tox -21, HIF-2a inh 19, Peg3 prom inh 100* and CHOP inh 8.
`CCN1CCN(Cc2ccc(NC(=O)c3cc(NC(=O)C(=O)c4c[nH]c5ccccc45)cc(OC)c3)cc2C(F)(F)F)CC1` gave TRPM1 prom inh 58, CF NFkB inh -2, KKLEB tox 7, HIF-2a inh -85, Peg3 prom inh 94* and CHOP inh 49.
CCOC(=O)C1=CN(CC)S(=O)(=O)NC1CC (configuration not stated) was read as TRPM1 prom inh -4, CF NFkB inh -8, KKLEB tox -8, HIF-2a inh -1 and Peg3 prom inh -18.
Screening CCN(C(C)=O)c1cnc(C=NNC(N)=S)c2ccccc12 returned TRPM1 prom inh 48, CF NFkB inh -27, KKLEB tox 0, HIF-2a inh 20 and Peg3 prom inh 54*.
For NC(=S)N/N=C1/CCSc2ccc3ccccc3c21 the results were TRPM1 prom inh -5, CF NFkB inh -24, KKLEB tox -4, HIF-2a inh -6, Peg3 prom inh -1 and CHOP inh 75*.
For CC1(C(=O)NS(=O)(=O)c2ccc3c(c2)CCO3)CCN1C(=O)CCC1CCCC1 (configuration not stated) the results were CF NFkB inh 0, KKLEB tox -7, HIF-2a inh 0 and Peg3 prom inh -12.
`Cc1ccc(S(=O)(=O)N/N=C\c2ccc([N+](=O)[O-])o2)cc1C` gave TRPM1 prom inh -2, CF NFkB inh -35, KKLEB tox 8, HIF-2a inh -2 and Peg3 prom inh -4.
`Cc1nn(-c2ccccc2)c(N2CCCC2)c1/C=N/NC(=O)c1cc(-c2ccccn2)nc2ccccc12` gave TRPM1 prom inh 8, CF NFkB inh 40, KKLEB tox -7, HIF-2a inh 16, Peg3 prom inh 57* and CHOP inh 25.
For COc1cc(/C=C/c2ccc3cccc(OC)c3n2)c(O)c([N+](=O)[O-])c1 the results were TRPM1 prom inh 7, CF NFkB inh 38, KKLEB tox -21, HIF-2a inh 7, Peg3 prom inh 36 and CHOP inh 94*.
For Cc1oc(-c2cccc3ccccc23)nc1CN1CCN(c2ncnc3ccccc23)CC1 the results were TRPM1 prom inh 13, CF NFkB inh 28, KKLEB tox -29, HIF-2a inh 16, Peg3 prom inh 17 and CHOP inh 82*.
CSc1ccc(CN2CCC(CO)(Cc3ccc(Cl)cc3)CC2)cc1 was read as TRPM1 prom inh 22, CF NFkB inh 2, KKLEB tox -18, HIF-2a inh 17, Peg3 prom inh 73* and CHOP inh 14.
Screening Cc1cc(C)nc(S/C=C/C(=O)c2ccccc2F)n1 returned TRPM1 prom inh 87*, CF NFkB inh 76*, KKLEB tox 8, HIF-2a inh 15, Peg3 prom inh 97* and CHOP inh 85*.
CN(C)CCNc1ccc(CO)c2sc3ccc(O)cc3c(=O)c12 was read as TRPM1 prom inh 85*, CF NFkB inh -189, KKLEB tox 8, HIF-2a inh 50* and Peg3 prom inh 100*.
For CC(N)(Cc1ccc(O)c(O)c1)C(=O)O (configuration not stated) the results were CHOP inh -9.
For CCN(CC)c1ccc(Nc2nc(N3CCOCC3)c3ccccc3n2)cc1 the results were TRPM1 prom inh -1, CF NFkB inh 10, KKLEB tox -8, HIF-2a inh 11, Peg3 prom inh 15 and CHOP inh 74*.
CCN(CC)CCN(C(=O)CCOc1ccccc1)c1nc2c(F)cc(F)cc2s1 was read as TRPM1 prom inh -3, CF NFkB inh -5, KKLEB tox 0, HIF-2a inh -7, Peg3 prom inh -15 and CHOP inh 9.
`O=c1oc(-c2ccccc2)cc2ccccc12` gave CF NFkB inh -68, KKLEB tox 2, HIF-2a inh -264 and Peg3 prom inh -279.
For CC1CCc2sc(C(=O)OC(C)C(=O)Nc3ncc(Cl)cc3Cl)cc2C1 (configuration not stated) the results were CHOP inh 90*.
For Cc1cc(C)c2c(=O)n3c(nc2c1)C(Cc1ccc(O)cc1)NC(=O)c1cc2ccccc2cc1-3 (configuration not stated) the results were CF NFkB inh 5, KKLEB tox -2, HIF-2a inh -10 and Peg3 prom inh 67*.
Screening COc1cc(C(=O)Sc2ccc(C)cc2)cc(OC)c1OC returned TRPM1 prom inh 12, CF NFkB inh 25, KKLEB tox -8, HIF-2a inh 3, Peg3 prom inh -1 and CHOP inh 82*.
`COc1cccc(OC)c1C1=CC(=O)C[C@H](c2ccc3c(c2)OCO3)C1` gave TRPM1 prom inh 2, CF NFkB inh -7, KKLEB tox 4, HIF-2a inh 0 and Peg3 prom inh 19.
Screening COc1cc(-c2[nH]ncc2CN2CCN(c3cccc(C)n3)CC2)cc(OC)c1OC returned TRPM1 prom inh 5, CF NFkB inh 3, KKLEB tox -7, HIF-2a inh 8, Peg3 prom inh 0 and CHOP inh -3.
`Cc1ccc(C(=O)CSc2nnc3ccccn23)c(C)c1` gave TRPM1 prom inh -11, CF NFkB inh 5, KKLEB tox 15, HIF-2a inh -88, Peg3 prom inh -108 and CHOP inh 14.
Cc1cccc(OC(C)C(=O)Nc2nccs2)c1 (configuration not stated) was read as TRPM1 prom inh -23, CF NFkB inh 13, KKLEB tox -7, HIF-2a inh -40 and Peg3 prom inh -21.
Screening COc1cc(C(=O)Oc2cc(N)n(S(=O)(=O)c3ccc(F)cc3)n2)cc(OC)c1OC returned TRPM1 prom inh 4, CF NFkB inh 17, KKLEB tox -15, HIF-2a inh 7 and Peg3 prom inh 12.
